Each structure is given as a SMILES string. The panel holds about 79,000 compounds, 15% with a hit somewhere; the sample as a whole holds those more often. Values without a mark were called inactive. Activity calls are given as the source filed them. No stated cut-off is given here; in the data, active means growth inhibition above about 70%; inactive means the rest.

The nature of the assay: NCI Yeast Anticancer Drug Screen. Data for the mec2-1 strain (AID 157). Particulars: S. cerevisiae mec2-1 strain, at 50.0 µM (retest, dose inferred, filed as 5.0), stronger effect = higher value. Summed up:
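Cells of the genetically defined mec2-1 yeast strain are incubated with test compound. Inhibition of growth is calculated against vehicle-treated controls.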
In the case of `CCCC(C)(COC(N)=O)COC(=O)NC1CC1` (stereo not given), the growth inhibition was 0%.
`O=C(O)C(CSC(c1ccccc1)c1ccccc1)NC(=O)C(c1ccccc1)c1ccccc1` (stereo not given): the growth inhibition was 89% (active).
Consider `CC1=CC2CC(C)=C(CC[C@]3(C)CC[C@H]([C@@H](C)C(=O)O)OO3)C(C)(C)C2CC1` (stereo not given in full), for which the growth inhibition is 99% (active).
As for `O=[N+]([O-])/C=C/c1c(Cl)cccc1Cl`, the figure is 100% (active); as for `O=[n+]1c2ccccc2n([O-])c2ccccc21.[Cl][Cu][Cl]`, 99% (active).
As for `CC(=O)C(CN1CCOCC1)C(c1ccccc1)c1c(O)c2ccccc2oc1=O` (stereo not given), the figure is 75% (active); as for `CC(C)c1oc(=O)cc2c1C(O)C1OC(=O)C3(C)C(O)C4OC4C2(C)C13` (stereo not given), 81% (active); as for `C#CCN1C(=O)N(CC#C)C(=O)C(CC#C)(C(CC=C)c2ccccc2)C1=O` (stereo not given), 97% (active).
As for `COC(=O)C1c2c(C)cc3n2C(C=CC3)C1C(=O)OC` (stereo not given), the figure is 96% (active); as for `[Cl][Hg][c]1ccc(Cl)s1`, 99% (active); as for `N#CC(Cl)(Cl)CCl`, 15%.
Take `O=C1CCC(=O)N1SC(Cl)(Cl)Cl`: the growth inhibition is 4%.
As for `CCCC(=O)O.CCCC(=O)O.CCCC(=O)O.CCCC(=O)O.[Rh].[Rh]`, the figure is 61%.
Turning to `CC(CCC/C=C/CCCN(C)C(=N)N)CC(C)C1OC(=O)C(C)C(O)/C=C/C(C)C(O)C(C)C(O)C(C)C(O)CCCC(O)CC2(O)OC(CC(OC(=O)CC(=O)O)CC(O)CC(O)C(C)C(O)/C=C/C=C/C1C)CC(O)C2O` (stereo not given), the growth inhibition was 99% (active).
As for `OC(CN(CCCl)CCCl)C(O)C(O)C(O)CN(CCCl)CCCl` (stereo not given), the figure is 59%; as for `O=[N+]([O-])c1ccc(CS(=O)(=O)C(Cl)Cl)o1`, 52%.
As for `CC(C)c1cc([N+](=O)[O-])cc([N+](=O)[O-])c1O`, the growth inhibition is 90% (active).
As for `O=P(c1cccc(C(F)(F)F)c1)(c1cccc(C(F)(F)F)c1)c1cccc(C(F)(F)F)c1.O=P(c1cccc(C(F)(F)F)c1)(c1cccc(C(F)(F)F)c1)c1cccc(C(F)(F)F)c1.[Cl][Sn]([Cl])([Cl])[Cl]`, the figure is 83% (active); as for `COc1cc(N(CC(C)Br)CC(C)Br)ccc1N=Nc1ccccc1C(=O)O` (stereo not given), 95% (active).
Take `C(=P(c1ccccc1)(c1ccccc1)c1ccccc1)[P+](c1ccccc1)(c1ccccc1)c1ccccc1.[Cl][Fe]([Cl])([Cl])[Br]`: the growth inhibition was 99% (active).
As for `COc1ccc2c(c1)CCC(N1CCCC(=O)C1)C2` (stereo not given), the figure is 17%; as for `C1CCNCC1.O=C([CH-]C(=O)C(F)(F)F)c1ccc2c(c1)C(=O)c1ccccc1-2.O=C([CH-]C(=O)C(F)(F)F)c1ccc2c(c1)C(=O)c1ccccc1-2.O=C([CH-]C(=O)C(F)(F)F)c1ccc2c(c1)C(=O)c1ccccc1-2.O=C([CH-]C(=O)C(F)(F)F)c1ccc2c(c1)C(=O)c1ccccc1-2.[Eu+3]`, 64%.
As for `O=C1C(=O)C(Br)(Br)C(Br)=C1Br`, the figure is 21%; as for `CN(C)C(=S)Nc1nnc(NC23CC4CC(CC(C4)C2)C3)s1`, 89% (active).
As for `C[CH2][Hg]`, the figure is 99% (active); as for `c1cc2n[pH]nc2cn1` (stereo not given), -8%.
For `CCC[CH2][Sn]1([CH2]CCC)[O]CC(Cc2ccccc2)[O]1` (stereo not given), the growth inhibition was 98% (active).
As for `Clc1ccccc1C#[C][Hg][C]#Cc1ccccc1Cl`, the figure is 94% (active).
As for `CC12CCC3C(CC=C4CC(SC(=N)N)CCC43C)C1CCC2=O` (stereo not given), the figure is 51%.
As for `COc1ccccc1/C=C/[N+](=O)[O-]`, the figure is 99% (active).
`ClC(CN1CCCCC1)C(Cl)c1ccccc1` (stereo not given): the growth inhibition was 21%.
With `CCC[CH2][Sn]1([CH2]CCC)[O]CC(CN2CCCCC2)[O]1` (stereo not given), the growth inhibition is 95% (active).
As for `COC1OC(CO)C(O)C(O)[CH]1[Hg][Cl]` (stereo not given), the growth inhibition is 99% (active).
Turning to `ClC1=C(Cl)C2(Cl)C(Cl)CC1(Cl)C2(Cl)Cl` (stereo not given), the growth inhibition was -1%.
As for `[Hg][c]1ccccc1`, the figure is 100% (active).
Take `O=[N+]([O-])c1cccc(SC(Cl)(Cl)Cl)c1`: the growth inhibition was 99% (active).
Turning to `CC1=C(O)C(=O)C=C2C1=CC=C1[C@@]2(C)CC[C@@]2(C)[C@@H]3C[C@](C)(C(=O)O)CC[C@]3(C)CC[C@]12C`, the growth inhibition was 98% (active).
As for `CCC[CH2][Sn]1([CH2]CCC)[O]C2C(O)OC(CO)C(O)C2[O]1` (stereo not given), the figure is 99% (active); as for `O=[As]c1ccccc1O` (stereo not given), 98% (active).
With `CC[PH+](CC)CC.[Cl][Au]`, the growth inhibition was 99% (active).

Values taken from PubChem BioAssay (NCI).
